Data taken from the supplement of paper PMC11732987, “Enantioselective OTUD7B fragment discovery through chemoproteomics screening and high-throughput optimisation” (Communications Chemistry, 2025).

Experiments:
Experiment in all cases: log2 ratio of Biotin-Ahx-Ub-VS probe labelling (fragment/DMSO); higher = less target engagement (more negative = stronger competition), active = hit call of the paper (q ≤ 0.05, log2 ratio ≤ -1)
Conditions in all cases: compound concentration: 200 uM; treatment time: 3 h
USP19 = target: T1, USP19 (UniProt O94966)
T1 sequence (whole entry): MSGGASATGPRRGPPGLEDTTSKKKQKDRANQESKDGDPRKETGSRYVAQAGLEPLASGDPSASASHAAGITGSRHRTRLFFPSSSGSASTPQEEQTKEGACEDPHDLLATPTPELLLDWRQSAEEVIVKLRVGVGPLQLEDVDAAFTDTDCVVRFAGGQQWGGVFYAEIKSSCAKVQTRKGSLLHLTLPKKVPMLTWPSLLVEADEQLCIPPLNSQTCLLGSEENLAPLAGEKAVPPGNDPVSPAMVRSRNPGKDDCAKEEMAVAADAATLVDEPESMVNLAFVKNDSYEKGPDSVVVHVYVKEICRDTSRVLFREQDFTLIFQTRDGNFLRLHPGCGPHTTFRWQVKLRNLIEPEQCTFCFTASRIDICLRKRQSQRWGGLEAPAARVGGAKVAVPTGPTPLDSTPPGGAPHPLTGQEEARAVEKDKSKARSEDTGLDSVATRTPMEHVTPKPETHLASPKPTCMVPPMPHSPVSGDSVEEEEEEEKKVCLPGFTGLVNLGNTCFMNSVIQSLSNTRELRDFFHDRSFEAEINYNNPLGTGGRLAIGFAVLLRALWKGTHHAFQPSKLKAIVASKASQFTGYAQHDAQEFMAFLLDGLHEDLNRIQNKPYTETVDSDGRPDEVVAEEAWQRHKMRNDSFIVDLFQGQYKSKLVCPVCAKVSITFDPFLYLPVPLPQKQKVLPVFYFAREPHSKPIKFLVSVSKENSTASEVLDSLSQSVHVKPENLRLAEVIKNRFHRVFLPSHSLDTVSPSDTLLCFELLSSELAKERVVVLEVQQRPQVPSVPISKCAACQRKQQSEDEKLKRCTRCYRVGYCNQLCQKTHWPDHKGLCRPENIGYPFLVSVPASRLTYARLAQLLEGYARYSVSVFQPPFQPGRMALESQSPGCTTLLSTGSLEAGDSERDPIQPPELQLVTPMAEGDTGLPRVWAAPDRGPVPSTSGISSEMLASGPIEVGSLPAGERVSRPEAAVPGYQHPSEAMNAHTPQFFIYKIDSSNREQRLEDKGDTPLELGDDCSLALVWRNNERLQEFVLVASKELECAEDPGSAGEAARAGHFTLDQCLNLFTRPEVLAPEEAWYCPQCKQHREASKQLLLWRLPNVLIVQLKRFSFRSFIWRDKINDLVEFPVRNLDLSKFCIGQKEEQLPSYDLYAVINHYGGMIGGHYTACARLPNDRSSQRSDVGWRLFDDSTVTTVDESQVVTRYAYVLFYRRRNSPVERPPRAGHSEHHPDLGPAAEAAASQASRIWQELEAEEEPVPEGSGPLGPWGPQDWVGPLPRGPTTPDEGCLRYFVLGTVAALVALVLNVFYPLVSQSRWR
Procedure, shortened: (§1)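 HEK293T lysate, 495 µg per sample in Tris/CHAPS/IGEPAL buffer with protease inhibitors, was treated in triplicate with fragment at 200 µM or vehicle for 3 h and then with Biotin-Ahx-Ub-VS at 0.5 µM final for 1 h. Labelled DUBs were NeutrAvidin-enriched, digested with LysC and trypsin, and run by diaPASEF LC-MS/MS. Spectronaut label-free quantities were global-median-normalised, and values are average log2 fragment/vehicle ratios by unpaired t-test on proteins with ≥2 unique peptides.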

USP22 = target: T2, USP22 (UniProt Q9UPT9)
T2 sequence (whole entry): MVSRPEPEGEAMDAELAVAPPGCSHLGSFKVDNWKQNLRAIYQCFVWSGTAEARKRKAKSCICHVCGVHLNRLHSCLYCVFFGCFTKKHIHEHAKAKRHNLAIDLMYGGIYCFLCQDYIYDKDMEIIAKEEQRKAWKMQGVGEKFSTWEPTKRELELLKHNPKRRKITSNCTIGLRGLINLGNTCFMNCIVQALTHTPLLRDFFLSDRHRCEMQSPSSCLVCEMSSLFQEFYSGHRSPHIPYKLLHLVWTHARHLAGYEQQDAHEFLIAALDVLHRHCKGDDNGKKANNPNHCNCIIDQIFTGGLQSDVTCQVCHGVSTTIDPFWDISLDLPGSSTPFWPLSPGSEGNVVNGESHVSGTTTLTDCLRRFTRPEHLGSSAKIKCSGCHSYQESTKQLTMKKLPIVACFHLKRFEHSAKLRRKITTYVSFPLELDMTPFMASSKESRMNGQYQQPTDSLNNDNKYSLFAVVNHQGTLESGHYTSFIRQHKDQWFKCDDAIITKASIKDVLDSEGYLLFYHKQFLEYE
Procedure, shortened: as §1

USP24 = USP24 (UniProt Q9UPU5)
USP24, sequence (Q9UPU5 whole entry): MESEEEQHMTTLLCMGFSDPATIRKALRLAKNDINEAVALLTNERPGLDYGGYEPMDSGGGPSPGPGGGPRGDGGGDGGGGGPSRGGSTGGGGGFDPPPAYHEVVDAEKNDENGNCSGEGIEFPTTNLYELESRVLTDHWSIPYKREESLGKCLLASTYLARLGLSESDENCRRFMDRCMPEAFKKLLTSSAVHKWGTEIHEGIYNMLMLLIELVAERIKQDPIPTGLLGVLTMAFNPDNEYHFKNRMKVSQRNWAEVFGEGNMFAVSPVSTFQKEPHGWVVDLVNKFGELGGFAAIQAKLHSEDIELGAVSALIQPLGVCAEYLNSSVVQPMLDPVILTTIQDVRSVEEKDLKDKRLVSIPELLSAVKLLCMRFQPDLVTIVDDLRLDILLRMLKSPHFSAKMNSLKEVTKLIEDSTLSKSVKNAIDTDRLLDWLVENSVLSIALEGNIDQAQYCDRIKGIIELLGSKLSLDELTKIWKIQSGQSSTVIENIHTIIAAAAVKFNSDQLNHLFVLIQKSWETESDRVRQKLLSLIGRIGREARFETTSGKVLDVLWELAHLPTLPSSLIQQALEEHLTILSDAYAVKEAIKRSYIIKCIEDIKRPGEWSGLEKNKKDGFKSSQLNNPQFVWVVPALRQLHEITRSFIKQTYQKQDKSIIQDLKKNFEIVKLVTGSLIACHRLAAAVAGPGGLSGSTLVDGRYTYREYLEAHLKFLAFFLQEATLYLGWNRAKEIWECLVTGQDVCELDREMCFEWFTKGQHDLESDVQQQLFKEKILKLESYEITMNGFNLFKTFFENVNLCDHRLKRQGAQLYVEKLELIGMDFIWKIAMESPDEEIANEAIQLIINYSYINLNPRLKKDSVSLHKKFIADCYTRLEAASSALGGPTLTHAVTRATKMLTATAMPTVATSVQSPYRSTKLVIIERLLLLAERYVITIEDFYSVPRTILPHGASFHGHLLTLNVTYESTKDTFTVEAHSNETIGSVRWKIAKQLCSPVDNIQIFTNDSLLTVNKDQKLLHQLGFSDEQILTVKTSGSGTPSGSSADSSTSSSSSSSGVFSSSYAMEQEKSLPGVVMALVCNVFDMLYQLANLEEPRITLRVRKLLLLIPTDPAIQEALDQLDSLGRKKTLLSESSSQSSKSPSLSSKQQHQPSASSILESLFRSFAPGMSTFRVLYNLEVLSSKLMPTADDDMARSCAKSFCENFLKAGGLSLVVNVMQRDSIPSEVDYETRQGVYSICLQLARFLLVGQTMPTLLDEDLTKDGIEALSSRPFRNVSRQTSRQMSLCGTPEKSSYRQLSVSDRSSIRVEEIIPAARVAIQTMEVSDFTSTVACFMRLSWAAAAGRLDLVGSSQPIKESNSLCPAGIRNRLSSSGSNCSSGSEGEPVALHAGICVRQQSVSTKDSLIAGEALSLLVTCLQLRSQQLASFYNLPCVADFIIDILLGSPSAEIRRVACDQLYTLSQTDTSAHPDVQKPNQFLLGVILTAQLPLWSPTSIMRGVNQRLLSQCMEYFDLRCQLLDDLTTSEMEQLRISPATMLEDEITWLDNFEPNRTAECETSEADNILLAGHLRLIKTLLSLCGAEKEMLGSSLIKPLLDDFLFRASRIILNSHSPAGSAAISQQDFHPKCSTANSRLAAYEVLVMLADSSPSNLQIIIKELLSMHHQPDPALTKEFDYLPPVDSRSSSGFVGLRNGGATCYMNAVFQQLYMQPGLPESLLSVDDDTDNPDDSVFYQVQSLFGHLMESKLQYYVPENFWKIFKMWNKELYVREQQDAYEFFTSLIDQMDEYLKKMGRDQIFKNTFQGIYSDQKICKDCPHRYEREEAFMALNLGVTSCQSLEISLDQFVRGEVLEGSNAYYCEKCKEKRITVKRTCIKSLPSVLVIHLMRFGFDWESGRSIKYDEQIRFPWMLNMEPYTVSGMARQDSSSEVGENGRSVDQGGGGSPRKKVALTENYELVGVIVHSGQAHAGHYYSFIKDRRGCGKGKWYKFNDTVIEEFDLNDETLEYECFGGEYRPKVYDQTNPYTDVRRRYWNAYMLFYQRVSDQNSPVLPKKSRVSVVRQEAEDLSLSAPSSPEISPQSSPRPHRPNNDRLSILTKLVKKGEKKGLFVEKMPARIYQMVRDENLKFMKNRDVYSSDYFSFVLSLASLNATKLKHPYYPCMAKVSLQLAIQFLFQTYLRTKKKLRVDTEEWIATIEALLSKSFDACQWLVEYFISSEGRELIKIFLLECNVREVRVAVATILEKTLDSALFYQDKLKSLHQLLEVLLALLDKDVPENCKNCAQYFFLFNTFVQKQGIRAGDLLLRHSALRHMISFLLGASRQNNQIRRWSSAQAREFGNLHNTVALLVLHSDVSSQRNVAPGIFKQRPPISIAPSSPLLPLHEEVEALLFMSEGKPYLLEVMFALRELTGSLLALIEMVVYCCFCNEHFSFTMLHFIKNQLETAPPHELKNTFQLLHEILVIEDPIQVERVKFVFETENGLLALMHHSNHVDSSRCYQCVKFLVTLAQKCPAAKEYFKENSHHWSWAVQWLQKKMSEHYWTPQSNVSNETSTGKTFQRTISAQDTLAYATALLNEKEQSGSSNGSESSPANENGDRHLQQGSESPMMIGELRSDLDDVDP
Procedure, shortened: as §1

USP25 = target: T3, USP25 (UniProt Q9UHP3)
T3 sequence (whole entry): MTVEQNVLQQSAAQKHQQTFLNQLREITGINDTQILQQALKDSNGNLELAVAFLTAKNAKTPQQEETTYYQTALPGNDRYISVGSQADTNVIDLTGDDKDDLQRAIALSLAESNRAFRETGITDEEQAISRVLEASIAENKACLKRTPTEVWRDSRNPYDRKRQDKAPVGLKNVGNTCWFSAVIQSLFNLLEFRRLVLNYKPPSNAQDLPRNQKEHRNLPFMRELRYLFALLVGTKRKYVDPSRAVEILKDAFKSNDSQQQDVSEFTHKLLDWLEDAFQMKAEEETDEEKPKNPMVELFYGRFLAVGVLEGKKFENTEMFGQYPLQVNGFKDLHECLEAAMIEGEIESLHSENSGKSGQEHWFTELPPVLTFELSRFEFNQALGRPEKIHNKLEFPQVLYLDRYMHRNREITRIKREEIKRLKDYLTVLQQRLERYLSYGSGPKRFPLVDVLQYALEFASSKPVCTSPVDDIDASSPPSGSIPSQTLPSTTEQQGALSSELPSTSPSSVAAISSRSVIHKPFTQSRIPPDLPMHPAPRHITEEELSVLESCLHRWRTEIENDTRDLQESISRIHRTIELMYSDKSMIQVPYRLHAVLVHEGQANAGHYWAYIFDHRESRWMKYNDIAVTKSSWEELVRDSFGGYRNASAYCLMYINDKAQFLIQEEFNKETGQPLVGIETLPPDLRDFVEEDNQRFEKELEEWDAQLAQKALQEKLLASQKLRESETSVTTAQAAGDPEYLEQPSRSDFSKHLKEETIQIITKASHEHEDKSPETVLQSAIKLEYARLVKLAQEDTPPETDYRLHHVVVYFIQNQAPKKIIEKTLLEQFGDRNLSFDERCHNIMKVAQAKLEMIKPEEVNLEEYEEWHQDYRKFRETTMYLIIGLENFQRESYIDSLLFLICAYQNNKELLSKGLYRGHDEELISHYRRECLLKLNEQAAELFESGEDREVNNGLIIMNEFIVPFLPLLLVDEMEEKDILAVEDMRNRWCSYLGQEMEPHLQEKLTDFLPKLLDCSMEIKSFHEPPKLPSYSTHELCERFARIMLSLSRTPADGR
Procedure, shortened: as §1

USP28 = target: T4, USP28 (UniProt Q96RU2)
T4 sequence (whole entry): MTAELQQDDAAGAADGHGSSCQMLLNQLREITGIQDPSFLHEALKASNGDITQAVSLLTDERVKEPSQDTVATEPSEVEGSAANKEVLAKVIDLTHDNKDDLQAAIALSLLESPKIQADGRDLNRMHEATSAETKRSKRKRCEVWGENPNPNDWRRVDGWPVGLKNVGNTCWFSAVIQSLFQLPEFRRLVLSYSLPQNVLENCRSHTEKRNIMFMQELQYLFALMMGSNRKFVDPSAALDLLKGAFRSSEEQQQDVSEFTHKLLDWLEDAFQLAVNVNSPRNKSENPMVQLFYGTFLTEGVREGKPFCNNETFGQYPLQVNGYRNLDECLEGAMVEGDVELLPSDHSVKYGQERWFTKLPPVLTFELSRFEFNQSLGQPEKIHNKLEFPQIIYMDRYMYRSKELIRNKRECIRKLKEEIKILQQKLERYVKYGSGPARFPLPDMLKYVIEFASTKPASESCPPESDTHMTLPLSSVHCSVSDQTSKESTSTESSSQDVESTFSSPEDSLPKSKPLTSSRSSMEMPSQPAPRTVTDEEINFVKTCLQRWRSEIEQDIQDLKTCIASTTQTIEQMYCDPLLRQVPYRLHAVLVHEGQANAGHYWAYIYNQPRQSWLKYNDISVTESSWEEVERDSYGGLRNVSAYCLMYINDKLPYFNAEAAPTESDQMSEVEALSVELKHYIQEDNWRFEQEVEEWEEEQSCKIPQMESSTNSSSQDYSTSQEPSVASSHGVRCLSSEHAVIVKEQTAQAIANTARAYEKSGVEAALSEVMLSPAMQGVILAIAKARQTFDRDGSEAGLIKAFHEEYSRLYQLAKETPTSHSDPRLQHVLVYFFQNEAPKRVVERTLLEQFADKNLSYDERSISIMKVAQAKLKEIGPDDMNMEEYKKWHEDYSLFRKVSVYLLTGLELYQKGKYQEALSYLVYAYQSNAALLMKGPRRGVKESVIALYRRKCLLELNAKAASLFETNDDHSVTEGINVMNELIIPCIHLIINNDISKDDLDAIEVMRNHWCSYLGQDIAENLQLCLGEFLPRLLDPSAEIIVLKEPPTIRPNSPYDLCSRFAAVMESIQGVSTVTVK
Procedure, shortened: as §1

Measured: log2 ratio of Biotin-Ahx-Ub-VS probe labelling

CCN(C(=O)CCl)C1CCS(=O)(=O)C1 (stereo not given)
inactive: USP19 0.00457 | USP22 -0.0368 | USP24 0.0946 | USP25 -0.0672 | USP28 -0.106
